# According to PubChem BioAssay (EPA / NIEHS):
# The source made the active and inactive calls. Rule for the calls: active = hit-call score of the fitted dose curve at least 0.9, where 1 is the maximum; inactive = score below 0.9.
# Read-out: Cytochrome P450 (CYP2B6), CYP2B6 (gene 1555)
# Assay: LTEA_HepaRG_CYP2B6: Life Technologies and Expression Analysis (LTEA) Assay for Cytochrome P450 (CYP2B6) using HepaRG (AID 2283481)
# Settings: mRNA level, 48 h; actives raise or lower the signal
# Procedure: LTEA_HepaRG is a cell based, multiplexed-readout assay that uses HepaRG, a human liver cell line, with measurements taken at 48 hours after chemical dosing on a 96-well plate.LTEA_HepaRG_CYP2B6 is one of 102 assay component(s) measured in the LTEA HepaRG cell culture assay. It is a marker of NR mediated metabolism.Data from the assay component LTEA_HepaRG_CYP2B6 was analyzed into 1 endpoint. This assay endpoint, LTEA_HepaRG_CYP2B6, was analyzed with bidirectional fitting relative to DMSO as the negative control and baseline of activity. Using a type of inducible reporter, measures of mRNA induction for gain or loss-of-signal activity can be used to understand regulation of transcription factor activity. To generalize the intended target to other relatable targets, this assay endpoint is annotated to the cyp intended target family, where the subfamily is xenobiotic metabolism.
# A total of 1060 chemcials from the ToxCast library were tested in eight-point concentration-response experiments. Cell culture and cytotoxicity assays were conducted at Thermo Fisher Scientific's Custom Services facility (Madison, WI). A single lot of human HepaRG cells (Thermo Fisher Scientific, Frederick, MD) was used for the cell culture experiments. 96-well format collagen type I coated plates of human HepaRG cells were prepared using established methods. Briefly, cryopreserved HepaRG cells were thawed, plated at a density of approximately 100,000 cells/well in HepaRG Thaw, Plate, and General Purpose media (HPRG770, Thermo Fisher Scientific), and incubated for 48 hours. 0.5% DMSO was selected as vehicle control to balance the requisite need of DMSO in HepaRG cultures to maintain differentiation (for example, baseline metabolism, proportions of hepatocytes vs. cholangiocytes), while enabling further hepatic receptor pathway activation (for example, PXR and CAR) in response to chemical exposure. 48 hours after plating, the culture medium was replaced with HepaRG Serum-Free Incudtion Media. Cells were exposed to each test chemical in duplicate and maintained in CO2 incubators for another 48 hours. Chemical plates were thawed to room temperature and 200x concentrations of treatment groups were prepared. 8-point conentration-reponse curves were made with the highest exposure at 100 uM, followed by half-log dilutions, all in 0.5% DMSO. Each test plate contained variouse controls, induction positive controls (1mM phenobarbital), cytotoxicity positive controls ([…] aflatoxin B1), vehicle controls (0.5% DMSO), and total lysis controls (0.5% DMSO). Cell morphology images were taken using an Essen IncuCyte FLR automated microscope, with six 96-well plates imaged in about 24 minutes. Images were captured and exported and JPEG files. Spent culture media was transfered to black-well plates for the LDH assay, and remaining media was sorted at -80 C for later use. Cells were treated with RLT buffer and frozen until shipped for gene expression analysis. Total RNA was isolated from the cell suspension in 75 uL of Buffer RLT (Qiagen, Germantown, MD 20874) by Quintiles/Expression Analysis (Durham, NC) using a custom isolation procedure. Total RNA from each plate well was transferred to a preamplification plate. Fluidigm's 96.96 Dynamic ArrayTM (Fluidigm, Amsterdam, the Netherlands) technology was used for gene expression analyses by quantitative reverse transcription polymerase chain reaction (qRT-PCR, performed by Quintiles/Expression Analysis, Durham, NC)89. Standard TaqManTM Assays (Applied Biosystems/ThermoFisher Scientific, Foster City, CA) were used to assess the expression of 93 genes selected based on their selectivity and sensitivity to important hepatic receptors known to be modulated by environmental chemicals; importance in human hepatocyte functionality; and hepatotoxicity. […]
Structure (SMILES),outcome,AC50
CCCCC(CC)CO (stereo not given),inactive,–
Cc1occc(=O)c1O,inactive,–
CC(C)c1cccc(C(C)C)c1NC(=O)NS(=O)(=O)c1cc(C(C)(C)O)co1,–,5.18 µM (active)
c1ccc2occc2c1,–,5.44 µM (active)
CC(C)OC(=O)C(C)(C)Oc1ccc(C(=O)c2ccc(Cl)cc2)cc1,–,63.3 µM (active)
CC1=C(C)S(=O)(=O)CCS1(=O)=O,–,89 µM (active)
CCCCCCC(C=O)=Cc1ccccc1,–,15.9 µM (active)
CCCCCCCCCCCCCCOS(=O)(=O)O,–,85.6 µM (active)
CC(C)COC(=O)CCCCC(=O)OCC(C)C,inactive,–
CCCC(=O)O,inactive,–
OCC(O)CO,–,22.6 µM (active)
CC(=O)OC1CC(C)OC(C)O1 (stereo not given),inactive,–
C=CCc1ccc(OC)c(OC)c1,–,2.13 µM (active)
COC(=O)CCC(=O)OC,inactive,–
COC(=O)CCCC(=O)OC,inactive,–
CC(=O)S[C@H](C(=O)N[C@H]1Cc2ccccc2[C@H]2CCC[C@@H](C(=O)O)N2C1=O)C(C)C,inactive,–
C/C=C/c1ccc(OC)cc1,inactive,–
CC(C)c1cccc(C(C)C)c1,inactive,–
CC(N)=O,inactive,–
CCCCOC(=O)CCCCC(=O)OCCCC,inactive,–

Structure (SMILES),outcome,AC50
Cc1ccc(C(C)(C)C)c(O)c1,inactive,–
O=C(O)c1cccnc1,inactive,–
CC1(C)C(=O)NC(=O)N1CO,inactive,–
Cc1cn([C@H]2C=C[C@@H](CO)O2)c(=O)[nH]c1=O,–,10.3 µM (active)
O=NO,inactive,–
CC(=O)O[C@]1(C(C)=O)CC[C@H]2[C@@H]3C=C(Cl)C4=CC(=O)[C@@H]5C[C@@H]5[C@]4(C)[C@H]3CC[C@@]21C,–,50 µM (active)
O=Cc1ccccc1C=O,–,23.3 µM (active)
CC(C)NCC(O)c1ccc(O)c(O)c1 (stereo not given),–,0.132 µM (active)
COc1ccc(C(=O)Nc2nc3ccccc3c(NCc3ccccc3)c2C#N)cc1,inactive,–
CN(C)CCCN1c2ccccc2Sc2ccc(Cl)cc21,–,2.21 µM (active)
O=[Si]=O,–,0.099 µM (active)
Nc1nc(Cl)nc2c1ncn2[C@H]1C[C@H](O)[C@@H](CO)O1,–,1.22 µM (active)
OCC(CO)n1cnc(-c2ccc(F)cc2)c1-c1ccnc(Oc2ccccc2)n1,–,22.6 µM (active)
CC(C)(C)c1ccccc1,inactive,–
Cc1cc(Cc2ccc(N)c(C)c2)ccc1N,–,0.823 µM (active)
CN(C)CCCN(C)CCCN(C)C,inactive,–
O=C1NC(=O)C(c2ccccc2)(c2ccccc2)N1,–,1.18 µM (active)
C#CC(O)C(CC)CCCC (stereo not given),–,24.4 µM (active)
CC(COCC(C)OC(=O)c1ccccc1)OC(=O)c1ccccc1 (stereo not given),inactive,–
CCCCCCCC(=O)OC,inactive,–
